Shiga inhibitor: blocks Shiga toxin action in Vero cells. Vero cells, Shiga toxin protein synthesis inhibition reporter. inhibition, % at 38.7 µM. actives 9.2% (n = 290,000). AID 2315; in the data active = inhibition mostly above about 28%, no sharp cut-off; inactive = mostly below about 43%; also: 0% is about no effect
Pf growth 96h: P. falciparum growth inhibition at 96 hour, primary screen for plastid delayed-death inhibitors | AID 504834 | P. falciparum luciferase reporter growth, 96 h | Potency, µM (highest dose often 28.7 µM), for inactives: top-dose activity change, negative = inhibition, usual class: inhibitors | actives 6.9% (n = 320,000); also: potency is read from the fitted curve at half-maximal effect; % is scaled to controls: 0 for no effect and ±100 for the full control effect
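Delayed-death screen, second-generation endpoint: infected erythrocytes, 2% hematocrit, 0.05% parasitemia final; 96 hours at 37 C, 5% CO2; luciferase detection reagent; luminescence decrease equals reduced growth.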
NS1 function inh: inhibitors of influenza NS1 protein function. Potency, µM (titrated, usually from 46.1 µM), without a hit: at the highest dose activity, positive = more growth. actives 0.4% (n = 270,000); calls by dose curve; also: potency is read from the fitted curve at half-maximal effect; actives are rising curves; nearly all actives have a fitted effect of over 50% in size
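Compounds were scored for reversing the slow growth caused by influenza A NS1 in S. cerevisiae, measured by optical density at 600 nm. Assay medium contained 2% galactose at pH 6.0; NS1-free yeast of the same strain were the positive control.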
CHX counter: counter-screen hit for Shiga toxin inhibitors, cycloheximide | cell reporter, cycloheximide protein synthesis inhibition counterscreen | max response, % | actives 12% (n = 300,000); in the data active = max response mostly above about 13%, no sharp cut-off; inactive = mostly below about 14%; also: read at 38.3 µM for the half of the compounds with a filed dose; 0% is about no effect
SARS PLP yeast: blocks SARS-CoV papain-like protease in a yeast assay. S. cerevisiae expressing SARS-CoV PLpro, growth rescue. Potency, µM (titrated, usually from 32.9 µM), for inactives: at the top dose activity, positive = growth rescue, hits mostly activators. actives 0.19% (n = 330,000). AID 485353; calls by dose curve; also: potency is read from the fitted curve at half-maximal effect; 0% is about no effect; nearly all actives have a fitted effect of over 55% in size
Pf growth 48h: P. falciparum growth inhibition at 48 hours (one generation); P. falciparum luciferase growth in erythrocytes, 48 h; Potency, µM (top dose mostly 28.7 µM), for the others: at the top dose activity change, negative = inhibition, actives largely listed as inhibitors; actives 5.9% (n = 310,000); AID 504832; also: potency is read from the fitted curve at half-maximal effect; % is scaled to controls: 0 for no effect and ±100 for the full control effect
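Read-out is firefly luciferase luminescence from an integrated reporter in P. falciparum, so falling signal marks reduced parasite growth. Infected erythrocytes were at 2% hematocrit and 0.1% parasitemia (final) in Albumax-supplemented RPMI 1640.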
Numbers without * were called inactive; i = inactive; ? = inconclusive; · = no result given. A selection: hits, their analogues and other compounds. The true share with any hit is near 21%. Unless noted, calls follow the shape of the dose curve; as a rule, active = well fitted inhibition curve with a large enough effect; inconclusive = small, poorly fitted or top-dose-only effect, or another doubt; inactive = no such curve, though single readings can be large or run the other way.

SMILES	Shiga inhibitor	Pf growth 96h	NS1 function inh	CHX counter	SARS PLP yeast	Pf growth 48h
CC(=O)OCOC(=O)CNc1ccccc1OCCOc1ccccc1NCC(=O)OCOC(C)=O	-7	·	·	-10	·	·
COCc1nnc(NC(=O)c2ccco2)s1	14	·	-12%	-1	2%	18%
CC(C)[C@@H](CO)NC(=O)c1ccc2c3n(nc2c1)-c1ccccc1CO3	50*	343%	1%	37*	-5%	219%
COc1ccc(-c2csc3nc(-c4ccccc4OC)oc(=O)c23)cc1	-6	6%	6%	-2	-1%	?
CC(C)n1nnnc1-c1cccc(Cl)c1	8	19%	?	9	-3%	5%
CC1(CCc2ccccc2)NC(=O)N(CC(=O)N2CCCCCC2)C1=O (stereo not drawn)	·	2%	·	·	-6%	3%
COc1cccc2cc(C(=O)NC(C)c3ccccc3)c(=O)oc12 (stereo not drawn)	-13	-1%	-3%	9	0%	31%
Cc1nc2cc(CO)ccc2s1	13	20%	1%	-2	10%	25%
CCCc1cc(Nc2c(C)n(C)n(-c3ccccc3)c2=O)n2c(nc3ccccc32)c1C#N	-6	-2%	?	3	17%	1.7µM*
Cc1cc(C)nc(NC(=NCCc2c[nH]c3ccccc23)NC(=O)Nc2ccc(Cl)cc2)n1	-17	0.59µM*	-7%	-3	-9%	2.9µM*
COc1cc(-c2ccc(NC(=O)CN3CCC(C)CC3)c(OC)c2)ccc1NC(=O)CN1CCC(C)CC1	8	31%	6%	-1	4%	-2%
CCn1c(=O)n(CC)c2cc(N3CCCC3)c(NC(=O)c3ccc(C)cc3)cc21	-10	?	2%	9	0%	-4%
Cc1cccc(C(=O)Nc2nnc(Cc3ccccc3)s2)c1	8	10µM*	5%	9.3*	-7%	?
O=C(CSc1ccc2c(c1)OCCO2)Nc1cccnc1	22	?	3%	2	-3%	49%
O=C(CN(Cc1ccccc1F)C(=O)c1csnn1)NCc1ccc2c(c1)OCO2	16	3%	0%	4	-1%	0%
COC(C#CCCN(C)C)(c1ccccc1)c1ccccc1	-7	?	-6%	-3	-34%	1.7µM*
Cc1ccc(Nc2nc(N)nc(CC#N)n2)cc1	46*	·	?	35*	4%	13%
COc1ccc(-c2nnc3n2N=C(c2ccccc2OC)CS3)cc1OC	-3	·	·	-2	·	·
Cc1cnc(NC(=O)Cc2ccc(C)c(C)c2)s1	47*	-23%	6%	20*	1%	0%
O=C(NNC(=O)c1cccnc1SCc1cccc([N+](=O)[O-])c1)c1ccccn1	-9	98%	-1%	5	-2%	5.2µM*
CCCCCc1nc2c(c(=O)c3ccccc3n2C)c(=O)n1C1CCCCCC1	-10	12µM*	0%	-5	-3%	?
COc1ccc(NC(=O)CCC(=O)OCC(=O)c2ccc(Oc3ccc([N+](=O)[O-])cc3)cc2)cc1	-13	9.3µM*	9%	1	-21%	9%
O=C(N/N=C/c1ccc(O)cc1O)c1ccncc1	15	12µM*	-3%	2	7%	?
Cc1c(N=Cc2nc3ccccc3[nH]2)c(=O)n(-c2ccccc2)n1C	90*	7%	-14%	46*	4%	26%
O=C(C1CC(c2ccccc2O)=NO1)N1CCC2(CC1)OCCO2 (stereo not drawn)	55	214%	-4%	25*	5%	·
SMILES	Shiga inhibitor	Pf growth 96h	NS1 function inh	CHX counter	SARS PLP yeast	Pf growth 48h
Cc1ccc(C(=O)NC(=S)N2CCN(c3ccccc3F)CC2)cc1	35*	36%	11%	20	1%	16%
CCN1CCN(CCCNC(=O)c2ccc3c(c2)NC(=O)c2ccccc2S3)CC1	1	8.3µM*	-9%	-3	-2%	15µM*
COC(=O)CC1c2ccccc2S(=O)(=O)N1Cc1ccccc1 (stereo not drawn)	17	-19%	2%	9	1%	13%
Cc1ccc(NC(=O)CSc2nccn2Cc2ccco2)c(C)c1	61*	5%	0%	52*	-4%	192%
COCCN(Cc1ccccc1)C(=O)C1CCN(S(=O)(=O)c2ccc3c(c2)OCCO3)CC1	·	12µM*	·	·	1%	?
Cc1cccc2c(CC(=O)Nc3ccccc3)noc12	-36	17%	11%	12	9%	20%
COC1CCN(C(=O)c2ccc(OC3CCN(CCc4ccccc4)CC3)cc2)CC1	-18	?	6%	1	0%	-16%
COc1ccccc1N=C1NC(=O)/C(=C/c2ccc(N(C)C)cc2)S1	56*	?	-8%	41*	-7%	0.093µM*
N#C/C(=C/c1cccnc1)c1ccccc1	·	59%	-37%	12	-1%	11%
CC1=C(C(=O)N2CCCC(CCC(=O)NCc3ccccc3F)C2)OCCO1 (stereo not drawn)	-4	-6%	2%	-2	1%	-8%
CC(C)(C)NC(=O)CN(C(=O)CCC(=O)Nc1nccs1)c1ccc2c(c1)OCCO2	1	-22%	-2%	-2	-1%	-16%
Cc1ccc(C(=O)NNC(=O)c2cccc(S(=O)(=O)N3CCOCC3)c2)cc1	·	·	·	·	-1%	·
COc1cc(N)c(C(=O)c2nccc3cc(OC)c(OC)cc23)cc1OC	-9	5.2µM*	-2%	-2	14%	0%
O=C(CC1CCCCC1)NCCOc1ccccc1	50*	-9%	3%	9.7*	30%	27%
COc1cc(/C=N/NC(=O)Cc2ccc(Br)cc2)cc(OC)c1O	-17	12µM*	2%	-5	1%	0%
CCCN1CCC(=O)N(C(CSc2ccc(C)cc2)CC(C)C)CC1 (stereo not drawn)	77*	·	·	42*	·	·
CC(=O)CSc1cc(-c2ccccc2)nc2ncnn12	-7	-19%	1%	-3	0%	5%
Oc1[nH]c2ccccc2c1N=NC(=S)N1CCOCC1	58	0.59µM*	-62%	16*	-5%	0.59µM*
Cc1ccccc1OCC(=O)Nc1ccc2oc(=O)ccc2c1	54	116%	·	33*	-2%	32%
COC(=O)CCCNC(=O)c1ccc(OC2CCN(CCc3ccccc3)CC2)cc1	21	3%	-2%	12	-1%	0%
C/C(=N\NC(=S)NCc1ccccc1)c1ccc(C(C)(C)C)cc1	-7	?	8%	12*	?	9.3µM*
Cc1cc(C)c2ccc3c(C)c(C)nc3c2[nH]1	32	-54%	·	24	-1%	3.7µM*

Screens deposited in PubChem BioAssay by National Center for Advancing Translational Sciences (NCATS).
